# Reference: PubChem BioAssay (NCATS)
# Inconclusive results are not listed. The source made the active and inactive calls. The call rests on the fitted dose curve; in most records, active means well fitted inhibition curve with a large enough effect; inconclusive means small, poorly fitted or top-dose-only effect; inactive means flat fitted curve, though single readings scatter.
# Test system: CRL-7250
# Assay: Cytotoxic Profiling of Annotated Libraries Using Quantitative High-Throughput Screening (AID 1296008); further: nearly all actives have a fitted effect of over 60% in size
# Settings: Five cell lines viability, CellTiter-Glo ATP luminescence, 48-72 h; max response: stronger effect = lower value
# Method in brief: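 Cells exposed to compounds for 48 or 72 hr at 37 degrees Celsius. Viability read as ATP-coupled luminescence with CellTiter-Glo after 10 min at room temperature.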
# On the % scale 0 is the no-effect control and ±100 the full control effect; potency means the concentration at half of the fitted maximal effect.
SMILES,Potency,max response,outcome
COc1cc2nc(N3CCC(N4CCCCC4)CC3)nc(NC3CCCCCC3)c2cc1OC,16.4 µM (active),,
CC1CC(O)C2(OC1=O)OC1C(O)C3C4CCC5CC(OC6OC(CO)C(O)C(O)C6OC6OC(C)C(O)C(O)C6O)CCC5(C)C4CCC3(C)C1C2C (stereo not given),,-9.09% (inactive),
CC1=CC(=O)CC(C)(C)[C@@]1(O)CC[C@@H](C)O[C@@H]1O[C@H](CO)[C@@H](O)[C@H](O)[C@H]1O,,0.369% (inactive),
CC(=O)OC[C@H]1O[C@H](O[C@]2(CO)O[C@H](CO)[C@@H](OC(=O)/C=C/c3ccccc3)[C@@H]2O)[C@H](O)[C@@H](O)[C@@H]1O,,-26.1% (inactive),
CC1CCC2(OC1)OC1CC3C4CCC5C[C@@H](O[C@@H]6O[C@H](CO[C@@H]7OC[C@@H](O)[C@H](O)[C@H]7O)[C@H](O)[C@H](O)[C@H]6O)CC[C@]5(C)C4CC[C@]3(C)C1C2C (stereo not given in full),,-3.87% (inactive),
CC(C)(O)/C=C/C1=CC(=O)[C@@](C)(O)C[C@H]1O,,-5.51% (inactive),
C=C[C@H]1CN2CC[C@H]1C[C@@H]2C(O)c1ccnc2ccc(OC)cc12 (stereo not given in full),,,inactive
COC(=O)c1ccnc(-c2cc(C(=O)NCCc3ccccc3)ccn2)c1,,-12.7% (inactive),
CCCC(=O)C1CCN(c2ncnc3c2CN(C(=O)c2ccc(-c4ccccc4)cc2)CC3)CC1,,-7.29% (inactive),
CCOC(=O)c1sc(NC(=O)[C@H](C(C)C)n2c(=O)[nH]c3ccccc3c2=O)nc1C,,,inactive
C=C1CCC2C(C)(C)CCC[C@]2(C)[C@H]1C/C=C(\CO)C(=O)C(=O)O (stereo not given in full),,-8.85% (inactive),
C=C1CN(Cc2ccc(C(=O)Nc3ccccc3N)cc2)C(=O)c2ccccc21,2.06 µM (active),,
C=CC(C)(O)CC[C@H]1C(=C)CCC2[C@](C)(C(=O)O)CCC[C@@]21C (stereo not given in full),,2.31% (inactive),
O=C1NC(Cc2c[nH]c3ccccc23)C(=O)NC1Cc1c[nH]c2ccccc12 (stereo not given),,-0.609% (inactive),
C=C1C[C@]23C[C@H]1CC[C@H]2[C@@]12CC[C@H](O)[C@@](C)(C(=O)O1)[C@H]2[C@@H]3C(=O)O,,-11.3% (inactive),
COC(=O)CCC(=O)OC[C@]1(C)CCC[C@@]2(C)C3CC[C@]4(C)C=CC3(CCC12)C4 (stereo not given in full),,-4.15% (inactive),
O=C(O)c1ccc(OC2OC(CO)C(O)C(O)C2O)cc1 (stereo not given),,,inactive
C[C@@H]1O[C@@H](O[C@H]2[C@H](O)[C@@H](O)[C@H](OC3CCC4(C)C5CCC(C)(C(CO)OC6OC(CO)C(O)C(O)C6O)CC5=CCC4C3(C)C)O[C@@H]2CO)[C@H](O)[C@H](O)[C@H]1O (stereo not given in full),,2.65% (inactive),
C[C@@H]1CC[C@@]2(OC1)O[C@H]1C[C@H]3[C@@H]4CC=C5C[C@@H](O)CC[C@]5(C)[C@H]4CC[C@]3(C)[C@H]1[C@@H]2C,,3.2% (inactive),
C=C1CCC2C(C(C)(C)O)CCC2(C)CC(O)C(=C)CCC1O (stereo not given),,-17.3% (inactive),

SMILES,Potency,max response,outcome
CC1=C2C[C@H]3O[C@@]3(C)CCC3O[C@@]3(C)C[C@@]2(O)OC1=O (stereo not given in full),,,inactive
CC(O)/C=C/C1OC(=O)CC1Nc1ccc(C(=O)O)cc1 (stereo not given),,-10.3% (inactive),
C[C@@H]1CC[C@]2(C(=O)OC3OC(CO)C(O)C(O)C3O)CC[C@]3(C)C(=CCC4[C@@]5(C)CC[C@H](O)[C@](C)(C(=O)O)C5CC[C@]43C)C2[C@]1(C)O (stereo not given in full),,,inactive
O=S(=O)(c1ccc(S(=O)(=O)n2cnc3ccccc32)cc1)N1CCCCCC1,,-2.18% (inactive),
C[C@@H](O)[C@H](NC(=O)c1ccc(C#Cc2ccc(CN3CCOCC3)cc2)cc1)C(=O)NO,,-14.3% (inactive),
C(#Cc1nc2ncccc2nc1OCCN1CCCC1)c1ccccc1,6.51 µM (active),,
O=C1N=C(N2CCOCC2)CN1c1ccc(Cl)cc1,,-3.02% (inactive),
Cc1ccc(-c2ccc3c(ccc4sc5c(c43)NC[C@@H](C)NC5=O)n2)cn1,,,inactive
COc1nc2sc(C(=O)NC3CC3)c(N)c2c(C)c1Cl,,-8.27% (inactive),
CC(C)N(CCCCOCC(=O)NS(C)(=O)=O)c1cnc(-c2ccccc2)c(-c2ccccc2)n1,,-11.5% (inactive),
Cc1cc(C(=O)N2Cc3cnn(C)c3Nc3ccccc32)ccc1CNC(=O)N1CCC[C@H]1C(=S)N1CCCN(C)CC1,,2.05% (inactive),
CC1C(OC(=O)c2ccccc2)C(O)C2C(C(=O)O)=COC(OC3OC(CO)C(O)C(O)C3O)C12 (stereo not given),,3.33% (inactive),
CC(C)=CC/C=C(\C)[C@H]1CC[C@]2(C)[C@@H]1[C@H](O)C[C@@H]1[C@@]3(C)CC[C@H](O)C(C)(C)[C@@H]3[C@@H](O[C@@H]3O[C@H](CO)[C@@H](O)[C@H](O)[C@H]3O)C[C@]12C,,2.02% (inactive),
Cc1cn(C2C=CC(CO)O2)c(=O)[nH]c1=O (stereo not given),,-8.63% (inactive),
CCC(COC)n1nnc2c(Nc3ccc(OC)cc3C)nc(C)cc21 (stereo not given),,,inactive
Cc1cc(Cl)ccc1COc1ccnn1-c1cc(C(=O)O)ccn1,,0.791% (inactive),
CC(C)CN(C[C@@H](O)[C@H](Cc1ccccc1)NC(=O)O[C@@H]1CO[C@H]2OCC[C@H]21)S(=O)(=O)c1ccc(N)cc1,,4.36% (inactive),
CC1(C)CC[C@@]2(C(=O)O[C@@H]3O[C@H](CO)[C@@H](O)[C@H](O)[C@H]3O)C(C1)C1=CCC3[C@@]4(C)CC[C@@H](O[C@@H]5O[C@H](C(=O)O)[C@@H](O[C@@H]6OC[C@@H](O)[C@H](O)[C@H]6O)[C@H](O[C@@H]6OC[C@](O)(CO)[C@H]6O)[C@H]5O)C(C)(C)C4CC[C@@]3(C)[C@]1(C)C[C@H]2O (stereo not given in full),,,inactive
CN(C)CC1CCOC1(c1ccccc1)c1ccccc1 (stereo not given),,-5.19% (inactive),
COC(=O)C1(C)CCC2(C(=O)O)CCC3(C)C(=CCC4C5(C)CC(O)C(OC6OCC(O)C(O)C6O)C(C)(CO)C5CCC43C)C2C1 (stereo not given),,3.48% (inactive),
